Our source for the growth values is PubChem BioAssay (NCI).

Among the test systems are NCI-H23 lung; NCI-H226 lung; NCI-H322M lung; HOP-62 NSCLC; NCI-H460 lung; HOP-92 NSCLC; NCI-H522 lung; A549/ATCC NSCLC; 786-0 renal; COLO 205 colon; DU-145 prostate; MALME-3M melanoma; MDA-MB-231 breast; RXF 393 renal; SF-268 CNS; SF-295 CNS; SF-539 CNS; UACC-257 melanoma; M14 melanoma.
Common to all, as to experiment: NCI-60 one-dose screen, 48 h (100 = growth as untreated, 0 = no growth, -100 = all killed)
What all share (conditions): 10 µM unless noted

About 83,000 compounds went through this panel and 20% of them were active in at least one assay; those are over-represented in the sample as a whole.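 For each line, cells grew in 96-well plates with the test compound present at a single concentration for 48 hours.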 Unmarked numbers belong to inactive results. The source made the active and inactive calls. How the source made its calls: active means growth percent below 10; inactive means the rest.

On to `Oc1ccc(OCCOc2ccc(O)cc2)cc1`, for which the growth with NCI-H23 lung was 57.2%; with NCI-H226 lung, 92%; with NCI-H322M lung it was 82.1%; in the assay with HOP-62 NSCLC, 87.6%; with NCI-H460 lung it was 48.5%; with HOP-92 NSCLC, 94.2%. Further, the growth with NCI-H522 lung was 30.9%; in the assay on A549/ATCC NSCLC it was 35%; with 786-0 renal it was 28.3%; in the assay on COLO 205 colon, 108%; with DU-145 prostate, 61.4%; in the assay with MALME-3M melanoma, 62%. In addition, the growth was 50.3% in the assay with MDA-MB-231 breast; 71.7% with RXF 393 renal; 61% in the assay with SF-268 CNS; 32.7% with SF-295 CNS; 28% in the assay with SF-539 CNS; 83.8% with UACC-257 melanoma. Besides, the growth with M14 melanoma was 15.8%.

As for `O=C(NNc1nc2c(F)cccc2n2cccc12)c1cnccn1`, the growth in the assay on NCI-H23 lung was 24.8%; with NCI-H226 lung, 31.7%; in the assay on NCI-H322M lung it was 25.5%; in the assay with HOP-62 NSCLC, 30.2%; with NCI-H460 lung, 11.6%; in the assay with HOP-92 NSCLC, 67.4%. In addition, the growth with NCI-H522 lung is 2.24% (active); in the assay with A549/ATCC NSCLC, 15.7%; in the assay on 786-0 renal it was 27.4%; in the assay on COLO 205 colon it was -4% (active); in the assay with DU-145 prostate it was 26.2%; in the assay on MALME-3M melanoma it was 18.3%. The growth with MDA-MB-231 breast is 31.7%; with RXF 393 renal, 37.5%; in the assay with SF-268 CNS it was 30.6%; with SF-295 CNS, 8.17% (active); in the assay with SF-539 CNS, -0.386% (active); with UACC-257 melanoma it was 16.2%. Besides, the growth in the assay with M14 melanoma was 3.21% (active).

With `CC(=O)Oc1ccc(/C=N/NC(N)=S)nc1`, the growth was 37.8% with NCI-H23 lung; 32.1% in the assay on NCI-H226 lung; 92.8% in the assay with NCI-H322M lung; 74.5% with HOP-62 NSCLC; 96.4% with NCI-H460 lung; 63.9% in the assay with HOP-92 NSCLC. In addition, the growth in the assay on NCI-H522 lung is 74.5%; with A549/ATCC NSCLC, 98.2%; in the assay with 786-0 renal, 53.3%; in the assay with COLO 205 colon, 92.7%; with DU-145 prostate it was 81.5%; with MALME-3M melanoma it was 97.8%. The growth is 87.1% in the assay with MDA-MB-231 breast; 34.7% in the assay with RXF 393 renal; 66.5% in the assay on SF-268 CNS; 104% in the assay on SF-295 CNS; 20.4% with SF-539 CNS; 81.4% with UACC-257 melanoma. For the same compound, in the assay with M14 melanoma, the growth was 58.2%.

On to `COc1ccc(C(=O)Cn2c(C(=O)c3ccccc3)nc3ccccc32)cc1`, for which the growth with NCI-H23 lung was 28.2%; in the assay with NCI-H226 lung, 38.5%; in the assay on NCI-H322M lung, 78.7%; with HOP-62 NSCLC it was 40.6%; in the assay with NCI-H460 lung, 8.51% (active); with HOP-92 NSCLC, 54.7%. Also, the growth with NCI-H522 lung is -28.1% (active); in the assay on A549/ATCC NSCLC, 31.8%; with 786-0 renal it was 43.6%; in the assay with COLO 205 colon it was 51%; in the assay with DU-145 prostate, 36.7%; in the assay with MALME-3M melanoma, 46.6%. The growth in the assay on MDA-MB-231 breast was 37.6%; with RXF 393 renal, 13.1%; in the assay with SF-268 CNS, 52.9%; with SF-295 CNS, 12.2%; with SF-539 CNS, 15.1%; with UACC-257 melanoma, 54.3%. Also, in the assay with M14 melanoma, the growth was 6.97% (active).

In the case of `COc1ccc(/C=C/C(=O)Nc2cc(/C=C\c3cc(OC)c(OC)c(OC)c3)cc(OC)c2OC)cc1OC`, the growth in the assay with NCI-H23 lung was 0.824% (active); with NCI-H226 lung, 37.6%; in the assay on NCI-H322M lung, 42.3%; in the assay on HOP-62 NSCLC it was 33.9%; in the assay on NCI-H460 lung, 17.5%; in the assay with HOP-92 NSCLC, 46.2%. Further, the growth is -21.3% (active) in the assay with NCI-H522 lung; 40% in the assay with A549/ATCC NSCLC; 23% in the assay with 786-0 renal; 11.2% with COLO 205 colon; 53.2% with DU-145 prostate; 32.8% in the assay with MALME-3M melanoma. Further, the growth in the assay on MDA-MB-231 breast was 52%; in the assay on RXF 393 renal it was -5.89% (active); in the assay on SF-268 CNS, 31.5%; in the assay on SF-295 CNS it was 4.33% (active); with SF-539 CNS, 28.6%; in the assay on UACC-257 melanoma it was 50.7%. Also, the growth in the assay on M14 melanoma is 5.78% (active).

`C[C@H](c1nc2ccc(N)cc2[nH]1)[C@H]1CC[C@H]2[C@@H]3CCC4=CC(=O)CC[C@]4(C)[C@H]3CC[C@]12C`: the growth is 85.8% in the assay with NCI-H23 lung; 91% in the assay with NCI-H226 lung; 91.7% in the assay on NCI-H322M lung; 96.2% in the assay on HOP-62 NSCLC; 97.1% with NCI-H460 lung; 43.9% in the assay with HOP-92 NSCLC. Moreover, the growth in the assay with NCI-H522 lung is 84.3%; in the assay on A549/ATCC NSCLC, 96.7%; in the assay on 786-0 renal, 59.4%; in the assay on COLO 205 colon, 81.4%; in the assay with DU-145 prostate, 88.8%; with MALME-3M melanoma, 101%. The growth with MDA-MB-231 breast is 91.5%; in the assay with RXF 393 renal it was 44.6%; with SF-268 CNS, 82.2%; in the assay with SF-295 CNS it was 57.1%; with SF-539 CNS, 53.8%; in the assay with UACC-257 melanoma, 96.4%. In addition, the growth with M14 melanoma was 89.5%.

With `CC(C)c1ccc(Nc2ccc3c(OCCCN4CCN(C)CC4)cccc3n2)cc1`, the growth with NCI-H23 lung was 70.8%; in the assay with NCI-H226 lung, 83.9%; in the assay with NCI-H322M lung it was 82.6%; in the assay with HOP-62 NSCLC, 64.1%; in the assay on NCI-H460 lung, 52.1%; in the assay with HOP-92 NSCLC it was 56.5%. Besides, the growth in the assay on NCI-H522 lung was 83.2%; with A549/ATCC NSCLC, 51.5%; with 786-0 renal, 46.5%; in the assay with COLO 205 colon, -65.1% (active); in the assay on DU-145 prostate it was 76.1%; in the assay on MALME-3M melanoma it was 39.2%. For the same compound, the growth is 51.8% in the assay with MDA-MB-231 breast; 48.9% in the assay with RXF 393 renal; 71.8% in the assay on SF-268 CNS; 38.8% with SF-295 CNS; 73.5% with SF-539 CNS; 71.9% in the assay on UACC-257 melanoma. The growth in the assay on M14 melanoma was -67.6% (active).

With `N#CC1=C(N)Oc2c(ccc3ccccc23)C1c1ccccc1Cl` (configuration not stated), the growth in the assay on NCI-H23 lung was 30.9%; with NCI-H226 lung it was 69.3%; with NCI-H322M lung, 54.7%; in the assay with HOP-62 NSCLC, 49.9%; in the assay on NCI-H460 lung, 5.27% (active); with HOP-92 NSCLC, 80.6%. In addition, the growth in the assay with NCI-H522 lung was -7.02% (active); in the assay on A549/ATCC NSCLC it was 22.4%; in the assay on 786-0 renal it was 27.7%; in the assay with COLO 205 colon, -1.64% (active); with DU-145 prostate, 17.1%; with MALME-3M melanoma, 52%. The growth with MDA-MB-231 breast is 9.2% (active); with RXF 393 renal, 17.9%; with SF-268 CNS it was 51%; in the assay with SF-295 CNS, 8.26% (active); with SF-539 CNS, -13.5% (active); in the assay with UACC-257 melanoma, 60.1%. Also, in the assay with M14 melanoma, the growth is 12.5%.
